PubChem BioAssay AID1415 (NMMLSC, 2008)
Out of some 220,000 compounds screened, about 710 (0.32%) were called active. For the sample, actives were picked, then their nearest neighbours and some compounds at random. Unmarked numbers belong to inactive results. Rule as the data show it: active = binding response below about 49% or above about 150%; inactive = in between.

molecular target: Guanine nucleotide-binding protein G(o) subunit alpha (Homo sapiens) (UniProt P09471); assay: modulators of RGS4 binding to Galphao, primary screen, biochemical, multiplexed bead flow cytometry (AID 1415); conditions: at 10 µM, actives lie on both sides;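 also: fluorescent Galphao activated with aluminum fluoride binding bead-coupled RGS4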
Sequence (P09471 whole entry, looked up): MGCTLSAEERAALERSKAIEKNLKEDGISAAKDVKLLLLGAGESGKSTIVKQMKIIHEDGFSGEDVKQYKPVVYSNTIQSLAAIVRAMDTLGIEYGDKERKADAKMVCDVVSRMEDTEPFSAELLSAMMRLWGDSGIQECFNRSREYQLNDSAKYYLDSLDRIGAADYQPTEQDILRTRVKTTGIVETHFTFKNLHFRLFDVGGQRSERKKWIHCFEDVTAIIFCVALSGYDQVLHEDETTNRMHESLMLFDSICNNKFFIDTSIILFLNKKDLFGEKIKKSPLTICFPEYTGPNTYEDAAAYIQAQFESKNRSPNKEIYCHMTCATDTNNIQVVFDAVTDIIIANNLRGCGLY

| Structure (SMILES) | binding response (% of control) |
| --- | --- |
| C=CCC1(CC=C)CCCN1C(=O)CC1C(=O)NCCN1Cc1ccccc1OC (configuration not stated) | 102% |
| Cc1ccc(OCC(=O)Nc2nnc(-c3ccco3)s2)cc1 | 102% |
| CCOc1ccc(-c2c(C)n([O-])c3c([n+]2=O)CCCC3)cc1 | 102% |
| C#CCOCCOCCOCCNc1nc(N2CCN(C(=O)[C@H](CCC(=O)O)n3cc(C(N)CO)nn3)CC2)nc(N2CCN(C(=O)[C@H](CCCCN)n3cc(C(N)CC(C)C)nn3)CC2)n1 (some centres not stated) | 104% |
| Cc1ccc(C(=O)Cc2nnc(C)s2)cc1 | 100% |
| CC(=O)c1ccc(NC(=S)N(Cc2ccccc2)C(C)C2CC2)cc1 (configuration not stated) | 106% |
| Cc1cs/c(=N\N=C\c2ccc(O)cc2)n1Cc1ccco1 | 99.6% |
| COC(=O)CCCC1=CC2=CC(=O)C(C)(OC(=O)c3cccs3)C(=O)C2=CN1c1cccc(C#N)c1 (configuration not stated) | 96% |
| C=CCN1CC(C)/C(=N\O)CC1C (configuration not stated) | 99.6% |
| CCOc1ccc(-c2ccc(SCC(=O)N3CCOCC3)nn2)cc1 | 104% |
| O=C(CC1SCCNC1=O)Nc1ccc(Cl)cc1 (configuration not stated) | 102% |
| CCCCCCCN=C(C)c1ccccc1O | 103% |
| CCCCC1=CC2=CC(=O)C(C)(OC(=O)CC)C(=O)C2=CN1CCCOC(C)C (configuration not stated) | 96% |
| N#Cc1nc(-c2ccc(OCc3ccccc3)cc2)oc1NCCCN1CCOCC1 | 100% |
| O=C(NCc1ccc2c(c1)OCO2)C12CC3CC(CC(C3)C1)C2 | 98.9% |
| CC(NC(=O)C(=O)Nc1nccs1)c1ccccc1 (configuration not stated) | 94.3% |
| COC(=O)c1ccccc1OCC(=O)N1CCN(c2ccc(Cl)cc2)CC1 | 349% [activator] (active) |
| CCCNC(=S)NC1CC2CCCC(C1)N2CC(C)C (configuration not stated) | 99.3% |
| COC(=O)CNc1nc(Cl)nc(N2CCC(C)CC2)n1 | 101% |
| COC(=O)[C@H]1Cc2cnoc2C[C@]1(C)C(=O)O | 101% |
| Cc1ccccc1C1=NC(C(F)(F)F)(C(F)(F)F)c2c(n(-c3ccc(F)cc3)c(=O)[nH]c2=O)N1 | 104% |
| CCN(CC)CCOc1ccc2c(c1)C(=NNC(=O)c1ccccn1)c1cc(OCCN(CC)CC)ccc1-2 | 172% [activator] (active) |
| O=C(NC1CCCCC1)c1ccc(CNc2c(N3CCOCC3)c(=O)c2=O)cc1 | 102% |

| Structure (SMILES) | binding response (% of control) |
| --- | --- |
| O=S(=O)(NC(=S)Nc1ccccc1)c1ccc(F)cc1 | 103% |
| COCCCNC(=S)N(Cc1ccccc1)Cc1ccc(F)cc1 | 106% |
| CC(C)Oc1ccc(CC(=O)NNC(=S)Nc2ccc(Br)cc2)cc1 | 99.3% |
| Cc1cnc(C(=O)OCC(=O)N2CCc3ccccc32)cn1 | 104% |
| Cc1ccc(-c2c[n+](=O)c3c(n2[O-])CCC3)cc1 | 101% |
| COc1ccccc1-n1cn[nH]c1=S | 98.6% |
| COCCNC(=S)N/N=C/c1c(C)[nH]c2ccccc12 | 159% [activator] (active) |
| CCOc1cc(NC(=O)c2ccccn2)c(OCC)cc1NC(=O)c1ccc(OC)cc1 | 102% |
| Cc1onc(-c2ccccc2)c1C(=O)N=C(N)c1ccc(Cl)cc1 | 104% |
| CN(c1ccccc1)c1ccc(/C=c2\s/c(=C(/C#N)C(=O)C(C)(C)C)n(Cc3ccco3)c2=O)cc1 | 566% [activator] (active) |
| CCOC(=O)c1ccc(NC(=O)c2nc[nH]c2C(=O)NCc2ccccc2)cc1 | 103% |
| Cc1ccc(NC(=O)CNCc2ccccn2)cc1S(=O)(=O)N(C)C | 97.3% |
| Nc1ccc(C(=O)OCC(=O)NC2CCCc3ccccc32)cc1[N+](=O)[O-] (configuration not stated) | 98.3% |
| Cc1ccc(C2NC(C(=O)O)CS2)cc1 (configuration not stated) | 103% |
| Cc1ccc(N2C(=O)C(Cc3ccccc3)NC2=S)cc1 (configuration not stated) | 104% |
| COc1ccc(CCNC(=O)C2CC3Cn4c(nc5cc(C)c(C)cc54)C3N2C)cc1 (configuration not stated) | 103% |
| COc1ccc(OC)c(/C=N/NC(=O)CSc2nnc(C)n2-c2ccccc2)c1 | 96.1% |
| CCC(C)NC(=O)Cn1nc(C(F)(F)F)c2c1CCC2 (configuration not stated) | 101% |
| CSc1ccc(/C=C/C(=O)NC23CC4CC(CC(C4)C2)C3)cc1 | 99.9% |
| COCCCNC(=O)CN1CCN(Cc2ccccc2Cl)C1=O | 103% |
| CCCn1c(SCC(=O)N2CCc3ccccc32)nnc1-c1ccncc1 | 99.9% |
| O=S(=O)(c1ccccc1)N(CC(O)CN1CCCCC1)c1ccccc1 (configuration not stated) | 103% |
| CCN(CC)c1ccc(S(=O)(=O)N2CCOCC2)cc1NC(=O)CSc1cccc[n+]1[O-] | 91.7% |

| Structure (SMILES) | binding response (% of control) |
| --- | --- |
| O=C(Nc1ccc(F)cc1)C1CCN(C(=O)c2ccc([N+](=O)[O-])cc2)CC1 | 99.8% |
| COc1ccc(C(=O)COC(=O)c2ccc3ccccc3n2)cc1 | 36.8% (active) |
| CCCn1cc(SCC(N)=O)c2ccccc21 | 82.2% |
| Cn1ccc(NC(=O)Nc2ccc(Cl)cc2)n1 | 101% |
| CCn1c(=N)n(CC(=O)c2cccc(OC)c2)c2ccccc21 | 98.3% |
| Cc1cc(C)cc(N(C(C)C(=O)Nc2c(C)n(C)n(-c3ccccc3)c2=O)S(C)(=O)=O)c1 (configuration not stated) | 102% |
| N#Cc1nc(COc2ccc(-c3ccccc3)cc2)oc1NCc1cccnc1 | 153% [activator] (active) |
| [O-][n+]1c2c(nn1-c1ccc(Cl)c(Cl)c1)-c1nonc1CC2 | 106% |
| CCN(C(=O)COC(=O)c1cc(S(=O)(=O)N2CCc3ccccc32)ccc1OC)C1CCS(=O)(=O)C1 (configuration not stated) | 104% |
| Cc1ccc(Cn2ccc(NC(=O)C3C4CCC(C4)C3C(=O)O)n2)cc1 (configuration not stated) | 103% |
| CCOC(=O)N1CCN(C(=O)COc2ccc(Cl)cc2C)CC1 | 102% |
| O=C(c1ccc(=O)oc1)N1CCC(C(O)(c2ccccc2)c2ccccc2)CC1 | 100% |
| Cc1ccc(S(=O)(=O)NCC(=O)OCC(=O)N2CCc3ccccc32)cc1 | 204% [activator] (active) |
| CCN(CC)CCN1C(=O)C(=O)/C(=C(/O)c2ccc(OC)c(OC)c2)C1c1ccccn1 (configuration not stated) | 99.2% |
| CC(=O)Nc1ccc(/C=N/NC(=O)c2cccs2)cc1 | 99.4% |
| O=C(COc1ccccc1)N1CCc2ccccc2C1 | 103% |
| CCCn1nnnc1NC(=O)COc1ccc(Cl)cc1C | 22.6% (active) |
| CCOc1ccccc1NC(=O)c1cc(S(=O)(=O)N2CCC3(CC2)OCCO3)ccc1F | -0.18% (active) |
| Cc1cc(C)n(CC(O)CN(c2ccccc2)S(=O)(=O)c2ccc3ccccc3c2)n1 (configuration not stated) | 13.8% (active) |
| Cc1c(C(=O)Nc2ccccc2Cl)oc2ccc(S(=O)(=O)N3CCC4(CC3)OCCO4)cc12 | 106% |
| Cn1c(=O)c2c(n(Cc3ccccc3)c1=O)NC(=O)C2CC(=O)N1CCc2ccccc2C1 (configuration not stated) | 21.4% (active) |
| COc1ccc(/C=C/C(=O)Nc2ccc(C34CC5CC(CC(O)(C5)C3)C4)cc2)cc1OC | 102% |
| O=C(CN1CCN(c2ccc(Cl)cc2)CC1)N1CCCC1 | 104% |

| Structure (SMILES) | binding response (% of control) |
| --- | --- |
| COc1cc(C(=O)OCc2ccc([N+](=O)[O-])cc2)cc(OC)c1OC | 98.2% |
| Cc1c(S(=O)(=O)NCc2ccccc2)c(=O)n(C)c(=O)n1C | 103% |
| NS(=O)(=O)c1ccc(Nc2nc(-c3ccccc3)cs2)cc1 | 106% |
| COc1cccc(C(=O)NCCSc2ccc(Br)cc2)c1 | 19.5% (active) |
| OCCC1CN(Cc2cccc(OC3CCCC3)c2)CCN1Cc1ccsc1 (configuration not stated) | 100% |
| CC1CCN(C(=S)NC2CC3CCC2C3)CC1 (configuration not stated) | 107% |
| O=C(CN1CCCCC1)N1c2ccccc2Sc2ccc(C(F)(F)F)cc21 | 21.1% (active) |
| CN(C)c1ccc(/C=N/NC(=O)c2ccc(Cn3cc(Br)cn3)o2)cc1 | 98.7% |
| CCCC(=O)n1nc(-c2ccccc2)nc1N | 25.8% (active) |
| Cc1ccc(N2C(=O)C3CC3C2=O)cc1 (configuration not stated) | 100% |
| CC(=O)c1ccc(S(=O)(=O)N2CCN(C(=O)/C=C/c3ccc4ccccc4n3)CC2)cc1 | 84% |
| COC(=O)c1ccc(CN2CCN(CCCc3ccccc3)C(CCO)C2)cc1 (configuration not stated) | 91.5% |
| Cc1cc(C)cc(N(CC(=O)Nc2c(C)n(C)n(-c3ccccc3)c2=O)S(C)(=O)=O)c1 | -43.6% (active) |
| CCC(=O)NC(Nc1cc(C)ccn1)(C(F)(F)F)C(F)(F)F | 104% |
| COC(=O)CCCC1=CC2=C(c3ccccc3)C(=O)C(C)(OC(=O)C3CCCC3)C(=O)C2=CN1c1ccc(OC)cc1 (configuration not stated) | 97% |
| O=C(Nc1ccn(Cc2ccccc2)n1)c1cccc(F)c1 | 97.8% |
| COc1cc(NC(=O)CSc2nnc3ccc(-c4ccncc4)nn23)cc(OC)c1 | 98.4% |
| CCCCOC(=O)Cn1c(=O)n(CC(=O)OCCCC)c2cc(C)ccc21 | 103% |
| CCOC(=O)c1c(Cc2ccc(Cl)cc2)c[nH]c1C | 102% |
| Nc1ccc(C(=O)OCC(=O)NC2CCS(=O)(=O)C2)cc1[N+](=O)[O-] (configuration not stated) | -18.4% (active) |
| N#Cc1ccc(CSc2nnc3ccccn23)cc1 | 101% |
| O=C(O)CCCCCNc1ncnc2ccc(Br)cc12 | 98% |
| COc1ccc(/C(O)=C2\C(=O)C(=O)N(Cc3ccco3)C2c2ccc(OC)cc2OC)cc1 (configuration not stated) | 99.5% |
